Results from PubChem BioAssay AID1220 (Sanford-Burnham Center for Chemical Genomics, 2008).
Out of some 190,000 compounds screened, about 1,300 (0.68%) were called active. Cut-off read from the data, not from the text of the source: active = inhibition above about 50%; inactive = the rest. The sample as a whole holds a higher share of actives than the screen did.

Each molecule was assayed against Mannose-6-phosphate isomerase (Homo sapiens) (UniProt P34949) (assay: human PMI inhibitors, high substrate, primary screen, biochemical, fluorescence intensity, high mannose 6-phosphate (AID 1220)). Settings: recombinant PMI enzyme, coupled fluorescence intensity; at 20 µM; hits give high values.
Chain of Mannose-6-phosphate isomerase (Homo sapiens) (P34949 whole entry, looked up): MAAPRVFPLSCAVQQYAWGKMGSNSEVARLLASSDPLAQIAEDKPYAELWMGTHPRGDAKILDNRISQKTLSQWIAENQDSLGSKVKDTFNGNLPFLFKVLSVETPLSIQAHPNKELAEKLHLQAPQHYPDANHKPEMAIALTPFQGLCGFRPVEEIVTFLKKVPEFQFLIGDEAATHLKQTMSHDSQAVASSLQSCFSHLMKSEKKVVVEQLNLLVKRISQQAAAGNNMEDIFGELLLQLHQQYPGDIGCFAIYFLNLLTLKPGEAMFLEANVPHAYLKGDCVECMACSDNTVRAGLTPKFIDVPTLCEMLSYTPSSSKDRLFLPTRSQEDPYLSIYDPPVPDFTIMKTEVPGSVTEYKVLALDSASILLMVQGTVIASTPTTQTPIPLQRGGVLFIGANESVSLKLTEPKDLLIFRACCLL

inhibition, inactive:
COC(=O)c1ccccc1OCCOCCOc1cccc2ccc(C)nc12 45%
CCN(CC)c1ccc(NC(=O)c2ccccc2F)cc1S(=O)(=O)Nc1ccccc1OC -13.8%
CC(C)c1ccccc1NC(=O)COC(=O)CNC(=O)c1ccc(Br)cc1 4.8%
CCOc1cc(N2CCOCC2)c(OCC)cc1NC(=O)c1cc(C)cc(C)c1 40.8%
Cc1ccc(S(=O)(=O)Cn2nnnc2C(C)N2CCN(C(=O)c3ccco3)CC2)cc1 (stereo not drawn) 11.7%
O=C(c1ccc(Br)o1)N1CCN=C1SCc1cccnc1 2.2%
CCOc1ccc(/C=C2\SC(N3CCc4ccccc4C3)=NC2=O)cc1 3.5%
COc1ccc([C@H](C)NC[C@H](O)c2ccc(O)c(NC=O)c2)cc1 10.4%
CC1CCCCN1C(=O)C12CCC(C)(C(=O)C1)C2(C)C (stereo not drawn) 48.1%
O=C(c1cnn(-c2ccccc2)c1)c1ccc2ccccc2c1O 23.1%
COC(=O)C1=C(C)NC(=O)/C1=C\c1cc(C)n(-c2ccccc2F)c1C -51.3%
O=[N+]([O-])c1cc(CN2CCOCC2)c2cccnc2c1O 40.5%
O=C(O)C1CN(c2nc(Cl)ccc2[N+](=O)[O-])C1 47.3%
Cc1ccc(NC(=S)N2CCN(S(=O)(=O)c3c(F)cccc3F)CC2)cc1C 11.5%
c1ccc2sc(N3CCOCC3)nc2c1 -4.3%
CCOC(=O)CSc1nc2c(c(=O)[nH]c(=O)n2C)n1CCCc1ccccc1 2.2%
O=C(N=Nc1c(O)[nH]c2ccccc12)c1cc(NS(=O)(=O)c2cccs2)cc(NS(=O)(=O)c2cccs2)c1 -0.7%
O=C(c1ccccc1F)N1CCN(c2ccc([N+](=O)[O-])c3ncccc23)CC1 38.3%
Cc1cc(CNC(=O)COc2ccccc2F)c2ccccc2n1 -0.4%
CCN1C(=O)c2cccc3c(NC(=O)c4ccccc4)ccc1c23 27.7%
CCOC(=O)c1c(/N=C/c2cccc(C)c2O)sc2c1CCN(C)C2 -2.3%
CN(Cc1ccccc1)c1ccc(S(=O)(=O)N2CCC(C(=O)O)CC2)cc1[N+](=O)[O-] 10.6%
COc1cc(Cl)cc2c1Sc1ccccc1/C2=C/CCN(C)C -9.3%
CN(C)CCCN1C(=O)c2cccc3c([N+](=O)[O-])ccc(c23)C1=O 29.6%
O=C1CNC(=S)N1c1nc(-c2ccccc2)cs1 0.9%
O=C(CNCC1CCCO1)N1CCN(S(=O)(=O)c2ccc3ccccc3c2)CC1 (stereo not drawn) -1.2%
CCOc1ccc(S(=O)(=O)n2cc(F)c(=O)[nH]c2=O)cc1 11.2%
CCOC(=O)/C(=C/c1c(C)n(C)c2ccc([N+](=O)[O-])cc12)C(C)=O 2.1%
CCn1cnc2cc(NCc3nc4ccccc4n3C)ccc21 14.9%
CN(C)CCNC(=O)C1CC(=O)N(c2ccc(F)c(Cl)c2)C1 (stereo not drawn) -1.8%
Cc1c(NC(=O)CN2CCN(c3ccccc3)CC2)c(=O)n(-c2ccccc2)n1C -8.2%
CCC(=C(c1ccc(OC)cc1)c1ccc(OC)cc1)c1cn(CC(O)CN2CCN(C)CC2)c2ccccc12 (stereo not drawn) -5.7%
CCN(C(=O)CSc1nnc(-c2c[nH]c3ccccc23)o1)C1CCS(=O)(=O)C1 (stereo not drawn) 4.2%
COC(=O)c1ccc(CSc2ccc3nnc(-c4cccnc4)n3n2)o1 0.3%
CCOC(=O)CNC(=O)Nc1ccccc1C(=O)OC -7.2%
O=c1[nH]c2cc3c(cc2cc1CN(CC1CCCO1)S(=O)(=O)c1ccccc1)OCCO3 (stereo not drawn) 4.9%
CCCNS(=O)(=O)c1ccc(CCC(=O)Nc2ccc3c(c2)OCO3)cc1 10.1%
COc1ccc(C=O)cc1COc1ccccc1F 8.1%
O=C(Nc1ccccc1)C1=C[C@H](c2csc3ccccc23)C[C@H](OCCCCO)O1 12.8%
COc1ccc(N)c2c1C(=O)c1ccccc1C2=O 23.8%
Cc1cc(=O)[nH]c2c(N=Nc3ccc(O)cc3)c(N)nn12 45.7%
CCN1CCN(C(=S)Nc2ccc3nc4n(c(=O)c3c2)CCCCC4)CC1 -3.2%
CCOC(=O)/C(C#N)=C/c1cc2ccccc2nc1Cl 21.1%
Cc1nn(-c2ccccc2)c2[nH]c(=O)c(CNCCN3CCOCC3)cc12 4.3%
COc1ccc2nc(N3CCCC3)c(C#N)cc2c1 -5.8%
Cc1cccn2c(=O)c(C=Nc3ccccc3)c(NCc3ccco3)nc12 -12.9%
CCOC(=O)C1(Cc2cccc(F)c2)CCN(C(=O)C2CCCO2)CC1 (stereo not drawn) -13.3%
O=C1CC(N2CCN(c3ccc(F)cc3)CC2)C(=O)N1c1ccc2c(c1)OCO2 (stereo not drawn) 24.1%
OC(CNc1ccccc1)Cn1ccc2ccccc21 (stereo not drawn) 7.5%
COc1ccc(-c2nn3c(-c4ccc(F)cc4)nnc3s2)cc1 -6.8%
CC(C)(C)CNc1cc(N2CCCC2)ccc1[N+](=O)[O-] 11.3%
COc1ccc(C2C3=C(Nc4ncnn42)c2ccccc2CCC3)cc1 (stereo not drawn) 3.7%
CCN(CC)c1ccc(/C=N/NC(=O)OC)c(O)c1 27.7%
Fc1ccc(NC(=S)Nc2cccc3cnccc23)cc1 -10.5%
CSc1ccc(/C=C/c2ccc3cccc(O)c3n2)cc1 17.3%
CCOC(=O)Cn1c(-c2cccnc2Cl)nc2cc(Cl)c(Cl)cc21 21.1%
Cc1ccc(/C=N/NC(=O)CNC(=O)COc2ccccc2)cc1 8.2%

inhibition, active:
CCC(=O)N(C1=C(NC)C(=O)c2ccccc2C1=O)C(C)C 62.3%
COc1cc2c(cc1OC)CN(Cc1cc(OC)c(O)c(OC)c1)CC2 69.5%
C=CCNC(=S)Nc1cccc2[nH]ncc12 52.5%
Cn1c2c(c(=O)n(C)c1=O)[C@@]1(C(=O)Nc3ccccc31)C(C#N)=C(N)O2 54.6%
O=C(NC(=S)Nc1ccc2ncccc2c1)c1ccccc1 55.9%
COc1ccc(NC(=S)NCC2CCN(c3ccc(OC)cc3)C2)cc1 (stereo not drawn) 55.3%
O=C(COc1ccccc1[N+](=O)[O-])NNC(=O)Nc1cccc2ccccc12 59.8%
Oc1ccc(N=Cc2ccc(OCc3ccccc3)cc2)cc1 58.5%
CCOc1cc([C@@H]2C[C@H]3CN(c4ccccc4)C(=O)[C@]34CCCN24)ccc1OC 57.1%
CC(C)C(=O)N1c2ccccc2NC2=C(C(=O)CCC2)C1c1ccc(N(C)C)cc1 (stereo not drawn) 60.7%
CCOC(=O)Cc1csc(NC(=O)NC2(C(F)(F)F)Oc3cc(Cl)c(Cl)cc3O2)n1 54.7%
